# Assay results as given in PubChem BioAssay (NCATS).
# “And” between values parts separate entries of the source, which are not always exact repeats. Equal values may be shown once. Results filed as inconclusive are left out. Some compounds were tested as several samples or in several runs, with calls that do not always agree. The source made the active and inactive calls. Calls follow the shape of the dose curve; as a rule, active = well fitted inhibition curve with a large enough effect; inconclusive = small, poorly fitted or top-dose-only effect; inactive = no such curve, though single readings can be large or run the other way.
# Test: Primary qHTS for inhibitors of nuclear receptor binding SET domain protein 2 (NSD2) in an RCH-ACV wild type WT cells (2C) (AID 1645877); also: nearly all actives have a fitted effect of over 70% in size
# Settings: RCH-ACV (leukaemia line) NSD2 WT (2C) viability, CellTiter-Glo, 72 h; series mostly up to 44.9 µM; activity change, negative = cell killing: at the top concentration
# From the text: Assay Provider: Jonathan D. Licht, MD
# University of Florida College of Medicine, Gainesville, FL
# Mutations in epigenetic regulators are common in relapsed pediatric acute lymphoblastic leukemia (ALL). Here, we uncovered the mechanism underlying the relapse of ALL driven by an activating mutation of the NSD2 histone methyltransferase (p.E1099K). […] Correction of this mutation restored glucocorticoid sensitivity. The transcriptional response to glucocorticoids was blocked in NSD2 mutant cells due to depressed glucocorticoid receptor (GR) levels and the failure of glucocorticoids to autoactivate GR expression. […] Pre-treatment of NSD2 p.E1099K cell lines and PDX samples with PRC2 inhibitors reversed glucocorticoid resistance in vitro and in vivo.
# High-throughput drug screening of isogenic RCH-ACV cell lines was performed at the National Center for Advancing Translational Science (NCATS), National Institutes of Health as previously described (1). Briefly, isogenic RCH-ACV NSD2 p.E1099K mutant (9B) and WT cells (2C) were plated at 500 cells/well in a 1536-well plate with a 72-hour incubation with compounds prior to addition of CellTiter-Glo to assess cell viability. NCATS libraries screened include: NPC, MIPE 5.0, Kinase and NPACT. To determine compound activity in the qHTS assay, the concentration-response data for each sample was plotted and modeled by a four-parameter logistic fit yielding IC50 and efficacy (maximal response) values. The area under the curve (AUC) of the dose-response curve ensures both efficacy (magnitude of cell killing) and potency (concentration that elicits cell killing) are accounted for in the analysis of activity.
# 1. Tobie D Lee, Olivia W Lee, Kyle R Brimacombe, Lu Chen, Rajarshi Guha, Sabrina Lusvarghi, Bethilehem G Tebase, Carleen Klumpp-Thomas, Robert W Robey, Suresh V Ambudkar, Min Shen, Michael M Gottesman, Matthew D Hall. A High-Throughput Screen of a Library of Therapeutics Identifies Cytotoxic Substrates of P-glycoprotein. Mol Pharmacol. 2019, Nov;96(5):629-640.
# % is scaled to controls: 0 for no effect and ±100 for the full control effect; potency is read from the fitted curve at half-maximal effect.
SMILES,Potency,outcome,"activity change, negative = cell killing"
COc1ccc2c(c1)c(C1=C(c3c[nH]c4ccccc34)C(=O)NC1=O)cn2CCCN(C)C,6.61 µM (active),,
Cc1csc(-c2nnc(Nc3ccc(Oc4ncccc4-c4ccnc(N)n4)cc3)c3ccccc23)c1,inactive and 3 nM (active),,
CC(C)C[C@@H](C(=O)N[C@H](C(=O)OC1CCCC1)c1ccccc1)[C@H](O)C(=O)NO,14.8 µM (active),,
CCC(=O)NCC[C@@H]1CCc2ccc3c(c21)CCO3,,inactive,
CCOC(=O)c1c(CSc2ccccc2)n(C)c2cc(Br)c(O)c(CN(C)C)c12,20.9 µM (active),,
COc1nccc(-c2c(-c3ccc(F)cc3)ncn2C2CCNCC2)n1,18.6 µM (active),,
c1ccc(-c2oc3ncnc(NC[C@@H]4CCCO4)c3c2-c2ccccc2)cc1,inactive and 18.3 µM (active),,
NC1(C(=O)N[C@@H](CCO)c2ccc(Cl)cc2)CCN(c2ncnc3[nH]ccc23)CC1,2.35 µM (active),,
CCn1c(-c2nonc2N)nc2cncc(CNC3CCNCC3)c21,11.5 µM (active),,
O=C(NC[C@H](O)CO)c1ccncc1Nc1ccc(I)cc1F,16.6 µM (active),,
COc1c(C)cnc(Cn2cnc3c(Cl)nc(N)nc32)c1C,0.263 µM (active),,
NC(=O)c1noc([C@H](CCCC2CCCCC2)CC(=O)NO)n1,1.66 µM (active),,
CCCCC[C@H](O)C=C[C@H]1[C@H](O)CC(=O)[C@H]1CC=CCCCC(=O)O,23.7 µM (active),,
CN1CCC(COc2cnc(-c3cccc(Cn4nc(-c5cccc(C#N)c5)ccc4=O)c3)nc2)CC1,10.5 µM (active) and 16.3 µM (active),,
Cn1cnc(-c2cc3nccc(Oc4ccc(NC(=S)NC(=O)Cc5ccccc5)cc4F)c3s2)c1,5.78 µM (active) and 3.32 µM (active),,
Cc1ccccc1-n1c(Cn2nc(-c3cccc(O)c3)c3c(N)ncnc32)nc2cccc(C)c2c1=O,0.728 µM (active),,
CCC(=O)N1CCN(c2ccc(-n3c(=O)ccc4cnc5ccc(-c6cnc7ccccc7c6)cc5c43)cc2C(F)(F)F)CC1,13.3 nM (active) and 20.4 nM (active),,
CCN1CCN(c2ccc(Nc3cc(N(C)C(=O)Nc4c(Cl)c(OC)cc(OC)c4Cl)ncn3)cc2)CC1,,,-17.7% (inactive)
CC1CNc2c(cccc2S(=O)(=O)N[C@@H](CCCN=C(N)N)C(=O)N2CC[C@@H](C)C[C@@H]2C(=O)O)C1 (stereo not given in full),,,0.716% (inactive)
CCCCOCCOc1nc(-c2ccc(C(=O)O)c(F)c2)sc1C,,,-6.35% (inactive)

SMILES,Potency,outcome,"activity change, negative = cell killing"
CNC1CCC(N(Cc2cccc(-c3ccncc3)c2)C(=O)c2sc3ccccc3c2Cl)CC1 (stereo not given),5.78 µM (active) and 7.42 µM (active),,
CNC(=O)c1cc(Oc2ccc(NC(=O)Nc3ccc(Cl)c(C(F)(F)F)c3)c(F)c2)ccn1,18.3 µM (active),,
CCN(CC)CCCCNc1nc2cc(Cl)c(Cl)cc2nc1-c1ccc(-c2cccs2)s1,7.42 µM (active),,
C=CC(=O)Nc1cccc(Sc2nc(Nc3ccc(N4CCN(C)CC4)cc3)ncc2Cl)c1,2.3 µM (active) and 2.63 µM (active),,
Cc1cc(C(C)Nc2ccccc2)c2nc(N3CCOCC3)cc(=O)n2c1 (stereo not given),2.3 µM (active) and 2.63 µM (active),,
Cc1cccc2c1CC[C@H](CN1CCC(c3c(Cl)cccc3Cl)CC1)C[C@@H]2O,7.28 µM (active),,
CCCCC(C)(C)[C@H](O)C=C[C@H]1[C@H](O)CC(=O)[C@H]1CC=CCCCC(=O)O,,,-6.31% (inactive)
O=C(Nc1ncc(SCCN2CCCC2)s1)[C@]1(c2ccc(S(=O)(=O)C3CC3)cc2)C[C@@H]1C1CCCCC1,14.6 µM (active),,
COc1nccc(-c2c(-c3ccc(F)cc3)ncn2C2CCC(O)CC2)n1 (stereo not given),20.9 µM (active),,
CCOC(=O)N1c2ccc(C(F)(F)F)cc2[C@@H](N(Cc2cc(C(F)(F)F)cc(C(F)(F)F)c2)C(=O)OC)C[C@H]1CC,,,-2.82% (inactive)
CC(C)(O)CC(=O)NCCn1ccc2ncnc(Nc3ccc(Oc4cccc(C(F)(F)F)c4)c(Cl)c3)c21,20.5 µM (active) and 13.2 µM (active),,
CS(=O)(=O)c1ccc(C2=C(c3ccccc3)C(=O)OC2)cc1,,,1.66% (inactive)
Cc1ccccc1C(C(=O)NC1CCCCC1)N(C(=O)CNc1ccc(C#N)cc1)c1cccc(F)c1 (stereo not given),,inactive,
CN1CCc2c(n(Cc3ccc(C(=O)NO)cc3)c3ccccc23)C1,14.5 µM (active) and 18.6 µM (active),,
Nc1ccc(-c2ccc3ncc4ccc(=O)n(-c5cccc(C(F)(F)F)c5)c4c3c2)cn1,20.9 nM (active) and 18.4 nM (active),,
N[C@@H](CC(=O)N1CCn2c(nnc2C(F)(F)F)C1)Cc1cc(F)c(F)cc1F,,,7.38% (inactive)
N#CC(c1ccnc(NCCc2cccnc2)n1)c1nc2ccccc2s1 (stereo not given),14.8 µM (active),,
CN1c2ccccc2C(=O)N2CCc3c([nH]c4ccccc34)C21 (stereo not given),1.32 µM (active),,
COc1cc([C@@H]2c3cc4c(cc3[C@@H](O[C@@H]3O[C@@H]5CO[C@@H](C)O[C@@H]5[C@H](O)[C@@H]3O)[C@H]3COC(=O)[C@H]23)OCO4)cc(OC)c1O,0.235 µM (active),,
NCc1c[nH]c(=S)n1[C@H]1CCc2c(F)cc(F)cc2C1,,,-14.7% (inactive)
